Measured values as given in the supplement of paper PMC10849652.
Of roughly 7,900 targets only a part is listed; those with a hit were picked by preference. About 0.6% of all pairs of compound and target were hits. Unmarked numbers belong to inactive results.

Columns and labels:
Assay in all cases: log2 fold change, soluble protein after heating vs DMSO (PISA); higher = thermal stabilisation; K562 cells, 10 uM, 30 min; active = over 0.2 and 3.5 SD of the protein, either way, in both replicates (recomputed)
erlotinib = compound: C#Cc1cccc(Nc2ncnc3cc(OCCOC)c(OCCOC)cc23)c1 [erlotinib]
Procedure, shortened: (§1)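 Values are thermal stability changes relative to control samples and are taken from duplicates. They are stated as log2 fold changes. Before quantification by TMTpro 16plex LC-MS/MS with equalised channel sums, K562 cells at 2×10^6 cells/mL were treated with 10 μM compound for 30 min, heated in aliquots for 3 min across 48°C-58°C, pooled, extracted in PBS with 0.5% NP-40 at 4°C, and centrifuged at 21,000xg for 90 min to give the soluble supernatant.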

[1] = compound: C/C(=N\NC(=O)C1=CC(=CC=C1)S(=O)(=O)N2CCOCC2)/C3=C(C=CC(=C3)Cl)O
Procedure, shortened: as §1

[2] = compound: C1=CC(=C(C=C1Cl)C2=NC3=NC=CN=C3C(=N2)NC4=CC=NC=C4)F
Procedure, shortened: as §1

[3] = compound: C1=CC(=CC=C1C2=NC3=C(N2)C=C(C=C3)C(=O)N)OC4=CC=C(C=C4)Cl
Procedure, shortened: as §1

[4] = compound: C1=CC2=C(C=CC(=C2)/C=C\3/C(=O)NC(=NCC4=CC=CS4)S3)N=C1
Procedure, shortened: as §1

[5] = compound: C1=CC2=NC=CN=C2C=C1/C=C/3\C(=O)NC(=O)S3
Procedure, shortened: as §1

[6] = compound: C1=CC=C(C=C1)C2=NC(=C(N2)C3=CC=NC=C3)C4=CC(=C(C=C4)Cl)O
Procedure, shortened: as §1

[7] = compound: C1=CC=C2C(=C1)C3=NNC4=CC=CC(=C43)C2=O
Procedure, shortened: as §1

[8] = compound: C1CCN(C1)C(=O)NC2=CC=CC(=C2)NC3=NC=C(C(=N3)NCCC4=CN=CN4)Br
Procedure, shortened: as §1

[9] = compound: C1CN(CCC1(CC2=CC=C(C=C2)Cl)N)C3=NC=NC4=C3C=CN4
Procedure, shortened: as §1

ibrutinib = compound: C=CC(=O)N1CCC[C@@H](n2nc(-c3ccc(Oc4ccccc4)cc3)c3c(N)ncnc32)C1 [ibrutinib]
Procedure, shortened: as §1

[10] = compound: CC(=O)c1cnc2ccc(-c3cc(Cl)c(O)c(Cl)c3)nc2c1N[C@H]1CC[C@H](CN(C)C)CC1
Procedure, shortened: as §1

ralimetinib = compound: CC(C)(C)Cn1c(N)nc2ccc(-c3[nH]c(C(C)(C)C)nc3-c3ccc(F)cc3)nc21 [ralimetinib]
Procedure, shortened: as §1

[11] = compound: CC(C)(O)CC(=O)NCCn1ccc2ncnc(Nc3ccc(Oc4cccc(C(F)(F)F)c4)c(Cl)c3)c21
Procedure, shortened: as §1

[12] = compound: CC(C)C1=C2N=C(C=C(N2N=C1)NCC3=CC=CC=C3)NCCCCCCN
Procedure, shortened: as §1

[13] = compound: CC(C)C[C@@H](C=O)NC(=O)[C@H](CC(C)C)NC(=O)[C@H](CC(C)C)NC(=O)OCc1ccccc1
Procedure, shortened: as §1

[14] = compound: CC1=C(C(CC(=O)N1)C2=CC=C(C=C2)C(F)(F)F)C(=O)NC3=C(C=C4C(=C3)C=NN4)F
Procedure, shortened: as §1

[15] = compound: CC1=C(C2=C(C=C1)C(=O)C3=CC=CC=C3N2CCCN)C
Procedure, shortened: as §1

IRAK-1-4 Inhibitor I = compound: C1COCCN1CCN2C3=CC=CC=C3N=C2NC(=O)C4=CC(=CC=C4)[N+](=O)[O-] [IRAK-1-4 Inhibitor I]
Procedure, shortened: as §1

pinometostat = compound: CC(C)N(C[C@H]1O[C@@H](n2cnc3c(N)ncnc32)[C@H](O)[C@@H]1O)[C@H]1C[C@@H](CCc2nc3cc(C(C)(C)C)ccc3[nH]2)C1 [pinometostat]
Procedure, shortened: as §1

Sequence of UniProt P68104 (P68104 whole entry, looked up): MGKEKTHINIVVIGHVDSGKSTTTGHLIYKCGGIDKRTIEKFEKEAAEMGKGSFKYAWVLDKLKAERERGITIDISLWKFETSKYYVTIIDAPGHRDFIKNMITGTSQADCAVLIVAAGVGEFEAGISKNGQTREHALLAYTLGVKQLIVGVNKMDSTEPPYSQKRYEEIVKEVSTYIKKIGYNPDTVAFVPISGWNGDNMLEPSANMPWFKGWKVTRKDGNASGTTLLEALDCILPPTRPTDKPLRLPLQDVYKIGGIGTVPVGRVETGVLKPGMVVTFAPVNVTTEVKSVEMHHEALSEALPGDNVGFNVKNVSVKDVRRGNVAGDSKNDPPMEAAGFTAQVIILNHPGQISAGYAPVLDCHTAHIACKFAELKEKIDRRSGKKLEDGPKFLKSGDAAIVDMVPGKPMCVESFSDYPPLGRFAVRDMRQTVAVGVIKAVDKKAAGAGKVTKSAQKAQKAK
Sequence of UniProt P32519 (P32519 whole entry, looked up): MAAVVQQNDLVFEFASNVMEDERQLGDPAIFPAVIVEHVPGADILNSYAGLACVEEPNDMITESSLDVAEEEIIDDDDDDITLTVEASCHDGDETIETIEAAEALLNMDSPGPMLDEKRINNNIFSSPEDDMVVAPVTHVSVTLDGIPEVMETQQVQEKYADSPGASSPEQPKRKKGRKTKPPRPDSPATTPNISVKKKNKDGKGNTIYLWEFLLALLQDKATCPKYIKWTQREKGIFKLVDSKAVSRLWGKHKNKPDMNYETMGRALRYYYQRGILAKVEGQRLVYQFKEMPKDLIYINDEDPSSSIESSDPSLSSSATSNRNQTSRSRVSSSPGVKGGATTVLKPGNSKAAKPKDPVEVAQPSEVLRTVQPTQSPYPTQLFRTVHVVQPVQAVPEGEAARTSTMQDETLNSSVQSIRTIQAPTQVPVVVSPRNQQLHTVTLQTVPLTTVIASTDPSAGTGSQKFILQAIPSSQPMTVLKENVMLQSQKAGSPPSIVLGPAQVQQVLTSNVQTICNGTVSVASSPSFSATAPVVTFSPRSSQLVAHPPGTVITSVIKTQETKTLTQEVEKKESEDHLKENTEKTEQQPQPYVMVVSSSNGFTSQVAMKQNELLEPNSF
Sequence of UniProt Q9NZJ5 (Q9NZJ5 whole entry, looked up): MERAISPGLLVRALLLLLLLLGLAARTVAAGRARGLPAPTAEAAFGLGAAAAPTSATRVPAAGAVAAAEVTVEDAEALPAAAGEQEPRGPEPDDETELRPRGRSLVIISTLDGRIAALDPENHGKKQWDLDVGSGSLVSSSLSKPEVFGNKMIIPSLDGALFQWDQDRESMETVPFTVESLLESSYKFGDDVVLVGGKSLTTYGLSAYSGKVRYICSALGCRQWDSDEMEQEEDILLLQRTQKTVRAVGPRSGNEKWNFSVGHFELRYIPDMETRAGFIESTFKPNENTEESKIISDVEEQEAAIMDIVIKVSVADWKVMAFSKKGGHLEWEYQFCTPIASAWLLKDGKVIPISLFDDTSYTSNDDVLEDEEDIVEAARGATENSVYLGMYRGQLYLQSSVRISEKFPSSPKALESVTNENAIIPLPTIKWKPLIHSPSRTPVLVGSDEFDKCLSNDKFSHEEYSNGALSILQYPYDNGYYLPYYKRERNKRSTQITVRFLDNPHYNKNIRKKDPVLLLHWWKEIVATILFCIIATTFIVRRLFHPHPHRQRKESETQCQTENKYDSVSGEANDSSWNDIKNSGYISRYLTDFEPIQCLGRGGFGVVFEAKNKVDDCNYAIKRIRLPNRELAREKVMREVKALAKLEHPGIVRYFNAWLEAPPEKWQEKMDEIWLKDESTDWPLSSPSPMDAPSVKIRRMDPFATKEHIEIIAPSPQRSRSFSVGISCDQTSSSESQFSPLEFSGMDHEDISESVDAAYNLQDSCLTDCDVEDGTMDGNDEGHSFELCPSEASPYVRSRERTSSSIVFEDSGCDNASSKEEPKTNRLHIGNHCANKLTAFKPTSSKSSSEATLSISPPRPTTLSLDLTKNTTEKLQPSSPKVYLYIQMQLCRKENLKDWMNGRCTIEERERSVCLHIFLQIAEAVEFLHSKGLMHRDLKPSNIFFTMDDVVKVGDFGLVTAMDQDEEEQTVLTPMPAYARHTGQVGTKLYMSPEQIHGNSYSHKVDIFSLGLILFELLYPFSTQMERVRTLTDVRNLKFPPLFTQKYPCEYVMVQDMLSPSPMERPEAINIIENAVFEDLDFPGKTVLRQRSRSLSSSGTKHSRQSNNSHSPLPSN
Sequence of UniProt Q8TCE6 (Q8TCE6 whole entry, looked up): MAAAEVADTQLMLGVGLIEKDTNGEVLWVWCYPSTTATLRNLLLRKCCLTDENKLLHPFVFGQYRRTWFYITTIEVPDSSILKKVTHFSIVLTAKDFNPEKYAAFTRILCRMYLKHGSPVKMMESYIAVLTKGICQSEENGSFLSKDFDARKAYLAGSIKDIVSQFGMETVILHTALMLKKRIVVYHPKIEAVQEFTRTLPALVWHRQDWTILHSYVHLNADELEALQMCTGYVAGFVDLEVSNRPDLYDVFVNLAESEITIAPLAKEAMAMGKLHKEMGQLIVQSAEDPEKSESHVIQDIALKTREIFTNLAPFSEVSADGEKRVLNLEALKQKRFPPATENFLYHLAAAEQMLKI
Sequence of UniProt A1L3X0 (A1L3X0 whole entry, looked up): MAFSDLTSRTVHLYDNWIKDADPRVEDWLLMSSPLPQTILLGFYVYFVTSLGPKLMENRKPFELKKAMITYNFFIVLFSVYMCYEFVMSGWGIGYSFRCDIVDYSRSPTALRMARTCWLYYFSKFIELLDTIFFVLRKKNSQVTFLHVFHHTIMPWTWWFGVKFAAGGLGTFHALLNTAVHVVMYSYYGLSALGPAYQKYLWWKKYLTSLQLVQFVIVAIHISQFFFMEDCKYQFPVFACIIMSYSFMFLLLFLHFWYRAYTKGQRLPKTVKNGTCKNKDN
Sequence of UniProt Q01780 (Q01780 whole entry, looked up): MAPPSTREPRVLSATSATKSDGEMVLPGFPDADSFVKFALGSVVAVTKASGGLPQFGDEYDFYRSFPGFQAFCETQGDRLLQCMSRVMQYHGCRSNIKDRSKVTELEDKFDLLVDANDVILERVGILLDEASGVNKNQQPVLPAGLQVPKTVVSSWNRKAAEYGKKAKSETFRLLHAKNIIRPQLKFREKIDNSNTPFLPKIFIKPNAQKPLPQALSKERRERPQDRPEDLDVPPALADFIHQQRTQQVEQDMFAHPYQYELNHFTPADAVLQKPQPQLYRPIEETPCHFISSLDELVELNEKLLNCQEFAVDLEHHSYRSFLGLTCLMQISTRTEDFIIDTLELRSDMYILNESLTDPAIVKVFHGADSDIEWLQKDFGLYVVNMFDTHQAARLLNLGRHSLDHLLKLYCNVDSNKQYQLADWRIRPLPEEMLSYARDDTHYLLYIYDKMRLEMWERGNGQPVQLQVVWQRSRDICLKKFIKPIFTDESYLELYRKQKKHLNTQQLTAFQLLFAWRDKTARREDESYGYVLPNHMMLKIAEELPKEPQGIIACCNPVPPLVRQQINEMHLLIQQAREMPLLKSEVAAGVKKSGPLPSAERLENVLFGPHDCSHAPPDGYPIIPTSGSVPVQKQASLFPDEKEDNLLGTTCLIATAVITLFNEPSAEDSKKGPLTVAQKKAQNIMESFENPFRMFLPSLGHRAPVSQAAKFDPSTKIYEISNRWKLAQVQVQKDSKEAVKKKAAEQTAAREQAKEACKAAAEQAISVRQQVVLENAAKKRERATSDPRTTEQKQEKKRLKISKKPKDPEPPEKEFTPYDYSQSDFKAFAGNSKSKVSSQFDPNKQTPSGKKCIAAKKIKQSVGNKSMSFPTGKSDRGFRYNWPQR
Sequence of UniProt P18146 (P18146 whole entry, looked up): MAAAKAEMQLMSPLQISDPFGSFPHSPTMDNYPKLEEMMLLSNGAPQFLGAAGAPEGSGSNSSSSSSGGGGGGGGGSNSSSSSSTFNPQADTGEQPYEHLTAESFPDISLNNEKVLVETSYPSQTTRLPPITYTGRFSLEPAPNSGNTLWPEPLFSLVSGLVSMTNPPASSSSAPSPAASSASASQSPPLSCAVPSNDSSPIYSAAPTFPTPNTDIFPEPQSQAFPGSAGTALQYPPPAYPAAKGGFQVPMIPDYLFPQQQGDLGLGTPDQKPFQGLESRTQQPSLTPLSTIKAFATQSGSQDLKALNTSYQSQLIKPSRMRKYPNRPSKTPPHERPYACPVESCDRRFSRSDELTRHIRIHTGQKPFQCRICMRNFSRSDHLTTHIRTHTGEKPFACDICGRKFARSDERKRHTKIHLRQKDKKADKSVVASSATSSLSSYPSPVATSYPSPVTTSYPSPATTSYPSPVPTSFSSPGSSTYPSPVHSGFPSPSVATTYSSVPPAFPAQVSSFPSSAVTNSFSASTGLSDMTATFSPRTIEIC
Sequence of UniProt Q15910 (Q15910 whole entry, looked up): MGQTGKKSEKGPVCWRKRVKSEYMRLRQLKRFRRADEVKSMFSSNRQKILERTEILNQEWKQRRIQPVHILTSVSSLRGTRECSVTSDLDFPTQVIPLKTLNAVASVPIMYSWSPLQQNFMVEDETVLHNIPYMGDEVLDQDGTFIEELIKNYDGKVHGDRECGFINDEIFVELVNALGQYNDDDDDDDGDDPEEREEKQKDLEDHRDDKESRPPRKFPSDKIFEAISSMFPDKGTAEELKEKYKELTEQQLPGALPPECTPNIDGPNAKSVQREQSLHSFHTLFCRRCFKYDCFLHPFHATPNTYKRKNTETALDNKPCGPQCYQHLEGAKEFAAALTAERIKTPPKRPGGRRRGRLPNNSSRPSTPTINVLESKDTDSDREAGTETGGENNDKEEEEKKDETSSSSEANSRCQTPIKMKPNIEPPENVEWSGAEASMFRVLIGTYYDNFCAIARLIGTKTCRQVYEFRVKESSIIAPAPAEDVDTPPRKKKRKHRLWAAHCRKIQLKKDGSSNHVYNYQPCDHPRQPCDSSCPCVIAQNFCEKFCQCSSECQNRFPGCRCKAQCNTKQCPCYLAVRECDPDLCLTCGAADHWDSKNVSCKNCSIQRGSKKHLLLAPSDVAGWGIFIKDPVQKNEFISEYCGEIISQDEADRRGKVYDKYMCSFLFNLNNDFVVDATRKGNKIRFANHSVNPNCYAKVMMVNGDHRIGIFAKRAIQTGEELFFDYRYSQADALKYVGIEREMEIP

| Target | log2 fold change (erlotinib) | log2 fold change [1] | log2 fold change [2] | log2 fold change [3] | log2 fold change [4] | log2 fold change [5] | log2 fold change [6] | log2 fold change [7] | log2 fold change [8] | log2 fold change [9] | log2 fold change (ibrutinib) | log2 fold change [10] | log2 fold change (ralimetinib) | log2 fold change [11] | log2 fold change [12] | log2 fold change [13] | log2 fold change [14] | log2 fold change [15] | log2 fold change (IRAK-1-4 Inhibitor I) | log2 fold change (pinometostat) |
| --- | --- | --- | --- | --- | --- | --- | --- | --- | --- | --- | --- | --- | --- | --- | --- | --- | --- | --- | --- | --- |
| DENND10 (UniProt Q8TCE6) | -0.01 | -0.005 | -0.049 | -0.08 | -0.051 | 0.018 | 0 | -0.04 | 0.063 | 0.083 | 0.037 | 0 | -0.003 | -0.025 | -0.119 | 0.016 | 0.059 | -0.185 | – | – |
| DMAC1 (UniProt Q96GE9) | 0.041 | 0.076 | 0.128 | -0.002 | 0.059 | -0.004 | -0.04 | -0.021 | 0.008 | 0.072 | 0.048 | 0.034 | -0.011 | 0.072 | 0.019 | 0.067 | 0.063 | -0.013 | 0.018 | -0.002 |
| DDX27 (UniProt Q96GQ7) | 0.104 | -0.116 | -0.287 | 0.015 | 0.059 | – | -0.039 | 0.025 | -0.064 | -0.259 | – | 0.115 | 0.04 | 0.106 | -0.177 | 0.104 | -0.344 | -0.351 | -0.037 | 0.311 |
| DHX40 (UniProt Q8IX18) | 0.019 | 0.05 | -0.008 | 0.071 | 0.044 | 0.092 | -0.046 | -0.034 | -0.071 | -0.038 | -0.04 | -0.069 | -0.036 | -0.07 | -0.075 | -0.038 | 0.061 | 0.096 | 0.047 | 0.047 |
| EEF1A1 (UniProt P68104) | -0.083 | 0.119 | 0.051 | 0.062 | -0.062 | -0.343 | 0.195 | 0.135 | -0.055 | 0.122 | 0.121 | 0.05 | 0.133 | -0.052 | -0.037 | -0.019 | 0.01 | -0.178 | 0.133 | -0.028 |
| EXOC4 (UniProt Q96A65) | 0.131 | 0.159 | 0.044 | -0.071 | 0.09 | 0.033 | -0.036 | -0.018 | -0.02 | -0.083 | -0.028 | -0.007 | 0.024 | -0.099 | -0.442 (active) | 0.04 | 0.035 | -0.01 | -0.123 | 0.143 |
| EZH2 isoform 2 (UniProt Q15910) | -0.036 | 0.129 | 0.163 | 0.084 | 0.046 | 0.048 | – | 0.054 | -0.106 | -0.062 | -0.114 | 0.115 | – | -0.041 | -0.239 | – | – | -0.11 | -0.247 | 0.068 |
| ELF1 (UniProt P32519) | -0.016 | -0.052 | 0.068 | 0.028 | -0.003 | – | 0.082 | -0.091 | 0.013 | -0.092 | – | 0.143 | 0.186 | -0.567 (active) | -0.072 | -0.076 | -0.22 | -0.473 | -0.12 | 0.053 |
| DHFR (UniProt P00374) | 0.156 | 0 | -0.176 | -0.144 | 0.03 | 0.043 | 0.055 | 0.049 | -0.047 | -0.015 | -0.008 | -0.06 | 0.192 | -0.044 | 0.101 | 0.083 | -0.114 | 0.2 | -0.065 | 0.255 |
| EIF2AK3 (UniProt Q9NZJ5) | 0.056 | 0.022 | 0.091 | -0.222 | 0.421 | -0.311 | – | -0.016 | 0.148 | 0.075 | 0.13 | -0.369 | – | -0.322 | 0.011 | – | -0.106 | 0.032 | -0.136 | -0.048 |
| EXOSC10 (UniProt Q01780) | 1.07 | -0.86 (active) | 0.136 | 0.008 | 0.078 | -0.101 | -0.444 | -0.055 | 0.052 | 0.067 | 0.033 | 0.026 | -0.261 | -0.01 | 0.213 | 0.247 | – | 0.076 | 0.165 | 0.059 |
| DYNC1I2 isoform 2 (UniProt Q13409) | 0.018 | 0.155 | 0.057 | -0.056 | -0.202 | -0.013 | 0.17 | 0.057 | -0.062 | 0.029 | 0.126 | 0.106 | 0.055 | -0.133 | -0.105 | 0.154 | – | -0.05 | 0.012 | 0.023 |
| ELOVL5 isoform 2 (UniProt Q9NYP7) | 0.03 | 0.117 | -0.087 | -0.005 | 0.084 | 0.122 | 0.068 | -0.068 | 0.031 | 0.008 | -0.075 | -0.032 | -0.058 | -0.272 | -0.348 | -0.05 | -0.027 | 0.002 | – | – |
| ERLIN1 (UniProt O75477) | -0.081 | 0.013 | -0.097 | -0.001 | -0.015 | -0.011 | -0.006 | -0.047 | 0.008 | -0.124 | -0.06 | 0.105 | 0.054 | -0.018 | -0.269 (active) | -0.007 | 0.012 | 0.068 | -0.073 | 0.098 |
| EGR1 (UniProt P18146) | -0.105 | 0.001 | 0.071 | 0.176 | 0.208 | 0.088 | -0.28 | -0.474 | 0.118 | -0.121 | 0 | -1.07 (active) | 0.042 | 0.044 | -0.452 | 0.153 | 0.188 | -0.472 | – | – |
| ELOVL7 (UniProt A1L3X0) | -0.008 | 0.062 | -0.065 | 0.009 | 0.182 | – | – | -0.162 | 0.078 | 0.065 | – | 0.059 | – | -0.177 | -0.617 (active) | – | – | 0.062 | – | – |
| DPYSL2 (UniProt Q16555) | -0.02 | -0.104 | 0.099 | 0.072 | 0.074 | 0.003 | – | 0.055 | -0.044 | 0.14 | 0.092 | 0.024 | – | 0.092 | 0.066 | – | -0.007 | 0.01 | -0.003 | 0.009 |
